# Legend:
# Assay in all cases: SPOT peptide array binding signal intensity (averaged, normalized) (arbitrary units (background-subtracted, floor 0; scale differs between SH3 domains)); higher = stronger binding of the SH3 domain to the peptide
# SpBzz1-D2 = target: SpBzz1-D2
# Procedure, shortened: (§1)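 SH3 domains from four yeast species were expressed as GST fusions in E. coli BL21(DE3) and purified on glutathione Sepharose. Each was incubated at 10 μg/ml overnight at 4°C in TBS-based blocking buffer on cellulose membranes bearing synthetic 15-mer peptides, in which serines replaced cysteines. Bound protein was detected with anti-GST antibody, an HRP anti-mouse secondary and luminol, then imaged and quantified with Genespotter. The binding signal is the normalized, background-subtracted spot intensity averaged over replicates, in arbitrary units that are not the same from one domain to another.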
# SpCyk3 = target: SpCyk3
# Procedure, shortened: as §1
# SpHof1 = target: SpHof1
# Procedure, shortened: as §1
# SpHof1-2 = target: SpHof1-2
# Procedure, shortened: as §1
# SpHof1-3 = target: SpHof1-3
# Procedure, shortened: as §1
# SpHse1 = target: SpHse1
# Procedure, shortened: as §1
# SpLsb1 = target: SpLsb1
# Procedure, shortened: as §1
# SpLsb4 = target: SpLsb4
# Procedure, shortened: as §1
# SpMyo1 = target: SpMyo1
# Procedure, shortened: as §1
# SpNbp2 = target: SpNbp2
# Procedure, shortened: as §1
# SpPex13 = target: SpPex13
# Procedure, shortened: as §1
# SpRvs167 = target: SpRvs167
# Procedure, shortened: as §1
# SpSla1-D1-D2 = target: SpSla1-D1-D2
# Procedure, shortened: as §1
# SpSla1-D3 = target: SpSla1-D3
# Procedure, shortened: as §1
# AgAbp1 = target: AgAbp1
# Procedure, shortened: as §1
# AgBbc1 = target: AgBbc1
# Procedure, shortened: as §1
# AgBem1-D1 = target: AgBem1-D1
# Procedure, shortened: as §1
# AgBzz1-D1 = target: AgBzz1-D1
# Procedure, shortened: as §1
# AgBzz1-D2 = target: AgBzz1-D2
# Procedure, shortened: as §1
# AgCyk3 = target: AgCyk3
# Procedure, shortened: as §1
# AgFus1 = target: AgFus1
# Procedure, shortened: as §1
# AgHof1 = target: AgHof1
# Procedure, shortened: as §1
# AgHse1 = target: AgHse1
# Procedure, shortened: as §1
# AgLsb1 = target: AgLsb1
# Procedure, shortened: as §1
# AgLsb4 = target: AgLsb4
# Procedure, shortened: as §1
# AgMyo5 = target: AgMyo5
# Procedure, shortened: as §1
# AgNbp2 = target: AgNbp2
# Procedure, shortened: as §1
# AgRvs167 = target: AgRvs167
# Procedure, shortened: as §1
# AgSho1 = target: AgSho1
# Procedure, shortened: as §1
# AgSla1-D1-D2 = target: AgSla1-D1-D2
# Procedure, shortened: as §1
# AgSla1-D3 = target: AgSla1-D3
# Procedure, shortened: as §1
# CaAbp1-D1 = target: CaAbp1-D1
# Procedure, shortened: as §1
# CaAbp1-D2 = target: CaAbp1-D2
# Procedure, shortened: as §1
# CaBbc1 = target: CaBbc1
# Procedure, shortened: as §1
# CaBem1-D1 = target: CaBem1-D1
# Procedure, shortened: as §1
# CaBzz1-D1 = target: CaBzz1-D1
# Procedure, shortened: as §1
# CaBzz1-D2 = target: CaBzz1-D2
# Procedure, shortened: as §1
# CaCyk3 = target: CaCyk3
# Procedure, shortened: as §1
# CaFus1 = target: CaFus1
# Procedure, shortened: as §1
# CaHof1 = target: CaHof1
# Procedure, shortened: as §1
# CaHse1 = target: CaHse1
# Procedure, shortened: as §1
# CaLsb1 = target: CaLsb1
# Procedure, shortened: as §1
# CaLsb4 = target: CaLsb4
# Procedure, shortened: as §1
# CaMyo5 = target: CaMyo5
# Procedure, shortened: as §1
# CaNbp2 = target: CaNbp2
# Procedure, shortened: as §1
# CaRvs167 = target: CaRvs167
# Procedure, shortened: as §1
# CaRvs167-3 = target: CaRvs167-3
# Procedure, shortened: as §1
# CaSho1 = target: CaSho1
# Procedure, shortened: as §1
# CaSla1-D1-D2 = target: CaSla1-D1-D2
# Procedure, shortened: as §1
# CaSla1-D3 = target: CaSla1-D3
# Procedure, shortened: as §1
# ScAbp1 = target: ScAbp1
# Procedure, shortened: as §1
# ScBbc1 = target: ScBbc1
# Procedure, shortened: as §1
# ScBem1-D1 = target: ScBem1-D1
# Procedure, shortened: as §1
# ScBzz1-D1 = target: ScBzz1-D1
# Procedure, shortened: as §1
# ScBzz1-D2 = target: ScBzz1-D2
# Procedure, shortened: as §1
# ScCyk3 = target: ScCyk3
# Procedure, shortened: as §1
# ScFus1 = target: ScFus1
# Procedure, shortened: as §1
# ScHof1 = target: ScHof1
# Procedure, shortened: as §1
# ScHse1 = target: ScHse1
# Procedure, shortened: as §1
# ScLsb1 = target: ScLsb1
# Procedure, shortened: as §1
# ScLsb2 = target: ScLsb2
# Procedure, shortened: as §1
# ScLsb3 = target: ScLsb3
# Procedure, shortened: as §1
# ScLsb4 = target: ScLsb4
# Procedure, shortened: as §1
# ScMyo3 = target: ScMyo3
# Procedure, shortened: as §1
# ScMyo5 = target: ScMyo5
# Procedure, shortened: as §1
# ScNbp2 = target: ScNbp2
# Procedure, shortened: as §1
# ScPex13 = target: ScPex13
# Procedure, shortened: as §1
# ScRvs167 = target: ScRvs167
# Procedure, shortened: as §1
# ScSho1 = target: ScSho1
# Procedure, shortened: as §1
# ScSla1-D1-D2 = target: ScSla1-D1-D2
# Procedure, shortened: as §1
# ScSla1-D3 = target: ScSla1-D3
# Procedure, shortened: as §1
# SpAbp1-D1 = target: SpAbp1-D1
# Procedure, shortened: as §1
# SpBbc1 = target: SpBbc1
# Procedure, shortened: as §1
# SpBzz1-D1 = target: SpBzz1-D1
# Procedure, shortened: as §1
binder,measurement,setting,value
LRWRHKFFLPAIAAI,SPOT peptide array binding signal intensity,SpBzz1-D2,≤ 0
same,SPOT peptide array binding signal intensity,SpCyk3,1
same,SPOT peptide array binding signal intensity,SpHof1,33.1
same,SPOT peptide array binding signal intensity,SpHof1-2,2.25
same,SPOT peptide array binding signal intensity,SpHof1-3,830
same,SPOT peptide array binding signal intensity,SpHse1,667
same,SPOT peptide array binding signal intensity,SpLsb1,≤ 0
same,SPOT peptide array binding signal intensity,SpLsb4,21.2
same,SPOT peptide array binding signal intensity,SpMyo1,≤ 0
same,SPOT peptide array binding signal intensity,SpNbp2,41.8
same,SPOT peptide array binding signal intensity,SpPex13,6.25
same,SPOT peptide array binding signal intensity,SpRvs167,1
same,SPOT peptide array binding signal intensity,SpSla1-D1-D2,2
same,SPOT peptide array binding signal intensity,SpSla1-D3,≤ 0
RRRIAYPFYPFKKLG,SPOT peptide array binding signal intensity,AgAbp1,69
same,SPOT peptide array binding signal intensity,AgBbc1,≤ 0
same,SPOT peptide array binding signal intensity,AgBem1-D1,22
same,SPOT peptide array binding signal intensity,AgBzz1-D1,32.5
same,SPOT peptide array binding signal intensity,AgBzz1-D2,9
same,SPOT peptide array binding signal intensity,AgCyk3,1
same,SPOT peptide array binding signal intensity,AgFus1,337
same,SPOT peptide array binding signal intensity,AgHof1,8.75
same,SPOT peptide array binding signal intensity,AgHse1,914
same,SPOT peptide array binding signal intensity,AgLsb1,1.5
same,SPOT peptide array binding signal intensity,AgLsb4,19.5
same,SPOT peptide array binding signal intensity,AgMyo5,1.75
same,SPOT peptide array binding signal intensity,AgNbp2,124
same,SPOT peptide array binding signal intensity,AgRvs167,6.5
same,SPOT peptide array binding signal intensity,AgSho1,79
same,SPOT peptide array binding signal intensity,AgSla1-D1-D2,22
same,SPOT peptide array binding signal intensity,AgSla1-D3,≤ 0
same,SPOT peptide array binding signal intensity,CaAbp1-D1,482
same,SPOT peptide array binding signal intensity,CaAbp1-D2,238
same,SPOT peptide array binding signal intensity,CaBbc1,0.25
same,SPOT peptide array binding signal intensity,CaBem1-D1,23
same,SPOT peptide array binding signal intensity,CaBzz1-D1,21
same,SPOT peptide array binding signal intensity,CaBzz1-D2,9.5
same,SPOT peptide array binding signal intensity,CaCyk3,1
same,SPOT peptide array binding signal intensity,CaFus1,672
same,SPOT peptide array binding signal intensity,CaHof1,0.5
same,SPOT peptide array binding signal intensity,CaHse1,47.8
same,SPOT peptide array binding signal intensity,CaLsb1,≤ 0
same,SPOT peptide array binding signal intensity,CaLsb4,15
same,SPOT peptide array binding signal intensity,CaMyo5,0.25
same,SPOT peptide array binding signal intensity,CaNbp2,565
same,SPOT peptide array binding signal intensity,CaRvs167,13.3
same,SPOT peptide array binding signal intensity,CaRvs167-3,62.5
same,SPOT peptide array binding signal intensity,CaSho1,486
same,SPOT peptide array binding signal intensity,CaSla1-D1-D2,≤ 0
same,SPOT peptide array binding signal intensity,CaSla1-D3,2.5
same,SPOT peptide array binding signal intensity,ScAbp1,103
same,SPOT peptide array binding signal intensity,ScBbc1,≤ 0
same,SPOT peptide array binding signal intensity,ScBem1-D1,16
same,SPOT peptide array binding signal intensity,ScBzz1-D1,6
same,SPOT peptide array binding signal intensity,ScBzz1-D2,14
same,SPOT peptide array binding signal intensity,ScCyk3,38.5
same,SPOT peptide array binding signal intensity,ScFus1,230
same,SPOT peptide array binding signal intensity,ScHof1,0.5
same,SPOT peptide array binding signal intensity,ScHse1,1700
same,SPOT peptide array binding signal intensity,ScLsb1,3.5
same,SPOT peptide array binding signal intensity,ScLsb2,4
same,SPOT peptide array binding signal intensity,ScLsb3,104
same,SPOT peptide array binding signal intensity,ScLsb4,11
same,SPOT peptide array binding signal intensity,ScMyo3,4
same,SPOT peptide array binding signal intensity,ScMyo5,≤ 0
same,SPOT peptide array binding signal intensity,ScNbp2,173
same,SPOT peptide array binding signal intensity,ScPex13,0.5
same,SPOT peptide array binding signal intensity,ScRvs167,13.3
same,SPOT peptide array binding signal intensity,ScSho1,606
same,SPOT peptide array binding signal intensity,ScSla1-D1-D2,≤ 0
same,SPOT peptide array binding signal intensity,ScSla1-D3,≤ 0
same,SPOT peptide array binding signal intensity,SpAbp1-D1,155
same,SPOT peptide array binding signal intensity,SpBbc1,1
same,SPOT peptide array binding signal intensity,SpBzz1-D1,37
same,SPOT peptide array binding signal intensity,SpBzz1-D2,≤ 0
same,SPOT peptide array binding signal intensity,SpCyk3,≤ 0
same,SPOT peptide array binding signal intensity,SpHof1,37.5
same,SPOT peptide array binding signal intensity,SpHof1-2,12.5
same,SPOT peptide array binding signal intensity,SpHof1-3,225
same,SPOT peptide array binding signal intensity,SpHse1,745
same,SPOT peptide array binding signal intensity,SpLsb1,1.5
same,SPOT peptide array binding signal intensity,SpLsb4,47
same,SPOT peptide array binding signal intensity,SpMyo1,2.5
same,SPOT peptide array binding signal intensity,SpNbp2,394
same,SPOT peptide array binding signal intensity,SpPex13,5.5
same,SPOT peptide array binding signal intensity,SpRvs167,7.33
same,SPOT peptide array binding signal intensity,SpSla1-D1-D2,≤ 0
same,SPOT peptide array binding signal intensity,SpSla1-D3,1.5
